Results: PubChem BioAssay
Active and inactive are the calls of the source.

Key:
[1] = E. coli DRC41 culture turbidity changes, primary screen, E. coli filamentation inducer project, strain DRC41, OD650, 48 h (AID 1152);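 note: E. coli MC1000 strain DRC41 lacking acrAB efflux pump and sulA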; details: E. coli DRC41 (acrAB sulA), higher = more signal, called active from +8 up or from −8 down
[2] = small-molecule binders of probe aLefty1, primary screen, biochemical, small-molecule microarray, 635/667 nm fluorescence (AID 1153); details: higher = more signal;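 note: score merges spot fluorescence with signal-to-noise ratio from the scanned slide images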
[3] = PSAC antagonists in infected red cells, primary screen, cell-based, P. falciparum Indochina, OD700, 1 h (AID 1154); details: P. falciparum Indochina infected RBC osmotic lysis, higher = more signal, called active from +8 up or from −8 down
[4] = PSAC antagonists in infected red cells, primary screen, cell-based, P. falciparum Indochina, OD700, 2 h (AID 1155);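 note: lysis reports solute entry through the parasite surface anion channel PSAC; channel blockers reduce lysis of infected cells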; details: P. falciparum Indochina infected erythrocytes, osmotic lysis OD700; higher = more signal, called active from +8 up or from −8 down
[5] = osmotic lysis modulators in infected erythrocytes, primary screen, PSAC antagonist project, cell-based, P. falciparum Indochina, OD700, 3 h (AID 1156); details: higher = more signal, called active from +8 up or from −8 down
[6] = PSAC antagonists in infected red cells, primary screen, cell-based, P. falciparum Indochina, OD700, 18 h (AID 1157); details: P. falciparum Indochina infected erythrocytes, osmotic lysis OD700, 18 h; higher = more signal, called active from +8 up or from −8 down
[7] = modulators of S6 phosphorylation in cells, primary screen, cell-based, A549, cytoblot, luminescence, serum-stimulated (AID 1158); details: A549 phospho-S6 cytoblot, 5 h, higher = more signal;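 note: serum-stimulated A549 lung adenocarcinoma cells; signal is phosphorylated S6 detected by cytoblot immunostaining with HRP secondary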
[8] = molecular target: NADPH oxidase 2 (Homo sapiens) (UniProt P04839); experiment: NOX2-dependent H2O2 signal modulators, primary screen, NOX inhibitor project, cell-based, HEK293-NOX2, PMA-stimulated, Amplex Red fluorescence (AID 1159); details: 45 min, higher = more signal, called active from +8 up or from −8 down; note: test concentration not given here
Chain of NADPH oxidase 2 (Homo sapiens) (P04839 whole entry, looked up): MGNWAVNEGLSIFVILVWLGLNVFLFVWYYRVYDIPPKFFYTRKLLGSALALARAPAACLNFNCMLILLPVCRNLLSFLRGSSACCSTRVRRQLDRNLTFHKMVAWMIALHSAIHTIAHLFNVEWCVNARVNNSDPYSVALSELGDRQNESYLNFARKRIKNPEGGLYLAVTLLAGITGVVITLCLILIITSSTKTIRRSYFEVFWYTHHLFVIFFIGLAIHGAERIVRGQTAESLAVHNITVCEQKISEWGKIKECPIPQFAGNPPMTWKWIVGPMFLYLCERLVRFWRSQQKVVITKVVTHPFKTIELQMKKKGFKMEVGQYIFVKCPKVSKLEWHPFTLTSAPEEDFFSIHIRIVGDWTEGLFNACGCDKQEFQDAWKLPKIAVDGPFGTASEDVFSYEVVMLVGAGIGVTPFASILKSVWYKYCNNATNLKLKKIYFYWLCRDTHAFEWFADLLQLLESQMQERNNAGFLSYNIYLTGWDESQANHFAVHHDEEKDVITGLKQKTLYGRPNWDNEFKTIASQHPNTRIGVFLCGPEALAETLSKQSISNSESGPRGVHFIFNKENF

[9] = molecular target: NADPH oxidase 4 (Homo sapiens) (UniProt Q9NPH5); experiment: NOX4-dependent H2O2 signal modulators, primary screen, NOX inhibitor project, cell-based, HEK293-NOX4, tetracycline-induced, Amplex Red fluorescence (AID 1160); details: 45 min, higher = more signal, called active from +8 up or from −8 down
Chain of NADPH oxidase 4 (Homo sapiens) (Q9NPH5 whole entry, looked up): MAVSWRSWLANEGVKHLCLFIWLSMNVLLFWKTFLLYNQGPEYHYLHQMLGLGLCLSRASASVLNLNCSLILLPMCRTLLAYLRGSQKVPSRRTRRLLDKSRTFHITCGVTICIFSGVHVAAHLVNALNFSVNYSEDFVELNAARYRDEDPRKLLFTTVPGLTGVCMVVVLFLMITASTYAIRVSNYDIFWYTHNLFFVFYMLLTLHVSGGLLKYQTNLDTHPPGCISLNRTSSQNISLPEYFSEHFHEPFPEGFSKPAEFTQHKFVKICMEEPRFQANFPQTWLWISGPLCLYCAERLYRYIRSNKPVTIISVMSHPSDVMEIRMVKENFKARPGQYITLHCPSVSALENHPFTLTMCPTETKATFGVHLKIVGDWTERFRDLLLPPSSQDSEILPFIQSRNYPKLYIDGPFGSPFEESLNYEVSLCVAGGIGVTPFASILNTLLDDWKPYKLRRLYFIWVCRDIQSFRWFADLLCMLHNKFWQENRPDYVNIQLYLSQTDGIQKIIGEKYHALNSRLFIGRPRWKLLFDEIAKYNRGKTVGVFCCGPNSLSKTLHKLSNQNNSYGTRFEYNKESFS

[10] = molecular target: NADPH oxidase 5 (Homo sapiens) (UniProt Q96PH1); experiment: NOX5-dependent H2O2 signal modulators, primary screen, NOX inhibitor project, cell-based, HEK293-NOX5, Amplex Red fluorescence (AID 1161); details: HEK293-NOX5, ionomycin, 45 min, higher = more signal
Chain of NADPH oxidase 5 (Homo sapiens) (Q96PH1 whole entry, looked up): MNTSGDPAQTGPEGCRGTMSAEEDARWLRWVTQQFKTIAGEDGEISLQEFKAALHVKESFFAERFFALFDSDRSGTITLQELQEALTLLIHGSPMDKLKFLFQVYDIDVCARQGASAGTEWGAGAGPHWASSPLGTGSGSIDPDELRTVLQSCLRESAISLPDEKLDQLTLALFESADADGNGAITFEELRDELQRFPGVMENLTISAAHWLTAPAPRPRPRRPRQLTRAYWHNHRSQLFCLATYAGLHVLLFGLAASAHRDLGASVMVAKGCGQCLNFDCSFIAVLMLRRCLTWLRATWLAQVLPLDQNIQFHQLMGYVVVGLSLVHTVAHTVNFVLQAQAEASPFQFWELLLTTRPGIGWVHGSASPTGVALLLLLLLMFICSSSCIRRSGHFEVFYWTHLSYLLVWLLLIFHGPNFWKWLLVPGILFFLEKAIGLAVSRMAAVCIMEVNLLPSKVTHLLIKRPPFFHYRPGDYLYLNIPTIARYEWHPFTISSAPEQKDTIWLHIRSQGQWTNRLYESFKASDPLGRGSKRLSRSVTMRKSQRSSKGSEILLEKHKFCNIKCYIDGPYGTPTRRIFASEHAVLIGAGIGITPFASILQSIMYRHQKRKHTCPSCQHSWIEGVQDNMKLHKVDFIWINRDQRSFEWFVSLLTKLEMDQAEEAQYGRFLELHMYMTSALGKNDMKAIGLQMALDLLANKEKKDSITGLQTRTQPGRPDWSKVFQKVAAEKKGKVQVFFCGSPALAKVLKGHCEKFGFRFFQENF

[11] = A549 cell viability effects, profiling panel, calcein-AM fluorescence, 48 h, basal (AID 1162); details: higher = more signal; note: test concentration not given here
[12] = adipocyte viability effects, profiling panel, cell-based, 3T3-L1 adipocytes, calcein-AM fluorescence, 48 h, basal (AID 1163); details: 3T3-L1 adipocytes viability, higher = more signal; note: test concentration not given here
[13] = HepG2 cell viability effects, profiling panel, calcein-AM fluorescence, 48 h, basal (AID 1164); details: higher = more signal; note: test concentration not given here
[14] = MM1S cell viability effects, profiling panel, calcein-AM fluorescence, 48 h, basal (AID 1165); details: higher = more signal;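 note: viability of MM1S multiple myeloma cells under basal unstimulated conditions; test concentration not given here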
[15] = basal RPMI8226 viability, no added stimulus, profiling panel, cell-based, calcein-AM fluorescence, 48 h, PK04 Diversity Set (AID 1166); details: RPMI8226 myeloma viability, higher = more signal;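 note: cells grown under basal conditions without added stimulus; test concentration not given here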
[16] = basal HepG2 mitochondrial membrane potential changes, profiling panel, cell-based, JC-1 fluorescence, 24 h, 100 nL compound (AID 1167); details: higher = more signal; note: test concentration not given here
[17] = basal 3T3-L1 adipocyte mitochondrial potential changes, profiling panel, cell-based, JC-1 fluorescence, 3T3-L1 adipocytes, 24 h, 100 nL compound (AID 1168); details: JC-1 mitochondrial fluorescence, higher = more signal, called active from +8 up or from −8 down; note: test concentration not given here
[18] = basal RPMI8226 mitochondrial membrane potential changes, profiling panel, cell-based, JC-1 fluorescence, 24 h, 100 nL compound (AID 1169); details: RPMI8226 myeloma, JC-1 mitochondrial potential fluorescence, higher = more signal; note: test concentration not given here
[19] = basal MM1S mitochondrial membrane potential changes, profiling panel, cell-based, JC-1 fluorescence, 24 h, 100 nL compound (AID 1170); details: higher = more signal; note: test concentration not given here
[20] = A549 lung cancer cell viability effects, profiling panel, resazurin fluorescence, 24 h, PK04 Diversity Set (AID 1171); details: higher = more signal, called active from +8 up or from −8 down; note: test concentration not given here

| Structure (SMILES) | z-score [1] | composite z-score [2] | z-score [3] | z-score [4] | z-score [5] | z-score [6] | z-score [7] | z-score [8] | z-score [9] | z-score [10] | z-score [11] | z-score [12] | z-score [13] | z-score [14] | z-score [15] | z-score [16] | z-score [17] | z-score [18] | z-score [19] | z-score [20] |
| --- | --- | --- | --- | --- | --- | --- | --- | --- | --- | --- | --- | --- | --- | --- | --- | --- | --- | --- | --- | --- |
| CCOC(=O)C1=C[C@@H](c2ccccc2)N(S(=O)(=O)c2ccc(C)cc2)[C@H]1c1cccc(Cl)c1 | -1.29 (inactive) | 0.409 | 1.57 (inactive) | 1.24 (inactive) | -0.276 (inactive) | 0.805 (inactive) | -0.645 | 0.14 (inactive) | -0.143 (inactive) | 0.0576 | -1.17 | 0.452 | -1.71 | -1.33 | -1.48 | 2.04 | -0.591 (inactive) | 0.754 | 0.648 | 0.776 (inactive) |
| COc1ccccc1CN1C(=O)c2ccccc2[C@@H](C(=O)NC(C)C)[C@@H]1c1ccc(CO)cc1 | 0.671 (inactive) | 0.211 | 1.18 (inactive) | 0.525 (inactive) | 0.797 (inactive) | 0.376 (inactive) | 0.0984 | 0.372 (inactive) | 1.44 (inactive) | 0.976 | 1.66 | 0.611 | 1.95 | 0.472 | 0.717 | 1.63 | -0.41 (inactive) | 0.652 | -0.365 | 2.35 (inactive) |
| O=C(N1CCCCC1)[C@@]1(Cc2ccccc2)COC(c2ccc(OCCCO)cc2)=N1 | 0.436 (inactive) | 0.461 | 20.9 (active) | 3.44 (inactive) | 1.32 (inactive) | 0.42 (inactive) | -0.666 | -4.59 (inactive) | -0.936 (inactive) | -2.26 | -1.14 | 0.675 | -0.159 | -3.14 | -1.77 | -2.33 | 0.987 (inactive) | -1.08 | -0.923 | 1.68 (inactive) |
| CC(C)N1CC=CC23O[C@@H]4C=CCCOC(=O)C4[C@H]2C(=O)N(CCO)[C@@H]3C1=O (stereo not given in full) | 2.1 (inactive) | -0.357 | 0.326 (inactive) | 0.568 (inactive) | 1.03 (inactive) | 0.406 (inactive) | 0.468 | 1.37 (inactive) | 0.509 (inactive) | 1.54 | -0.555 | -0.0175 | -2.03 | 0.506 | 0.0275 | -0.333 | 0.5 (inactive) | 1 | 0.862 | 1.06 (inactive) |
